According to ChEMBL document CHEMBL1157539, “Thousands of chemical starting points for antimalarial lead identification” (Nature, 2010):
Values joined by “and” are separate entries in the source; they are usually repeats but may differ in a detail not shown here. Equal entries are not always repeated.

Experiments:
Type in all cases: functional
Plasmodium falciparum [1] = assay: GSK_TCMDC: Inhibition of Plasmodium falciparum 3D7 in whole red blood cells, using parasite LDH activity as an index of growth. Test compounds present at 2uM
Plasmodium falciparum [2] = assay: GSK_TCMDC: Inhibition of Plasmodium falciparum Dd2 in whole red blood cells, using parasite LDH activity as an index of growth. Test compounds present at 2uM
HepG2 = assay: GSK_TCMDC: Percent inhibition of human HepG2 cell line. Test compounds present at 10uM.

Row | Structure (SMILES) | Inhibition (Plasmodium falciparum [1]) | Inhibition (Plasmodium falciparum [2]) | Inhibition (HepG2)
1 | CCCCCC(C)c1cc(O)c2c(c1)OC(C)(C)C=C2C1=CCN(Cc2ccccc2)CC1 (configuration not stated) | 96% | 96% | 13%
2 | O=C(Nc1cccc(CN2CCCN(Cc3ccc(O)cc3)CC2)c1)c1ccc(-c2ccccc2)cc1.O=C(O)C(F)(F)F | 100% | 93% | 33%
3 | CCCN(CC1CC1)c1nc(C)nc2c(-c3ccccc3)cc(C)cc12 | 96% | 78% | 72%
4 | CC(C)(C)c1ccc(N2C(N)=NC(N)=NC2(C)C)cc1Cl.Cl | 94% | 3% | 51%
5 | Cc1sc2ccc(Cl)cc2c1S(=O)(=O)Nc1ccc2nccc(N3CC(C)NC(C)C3)c2c1.Cl (configuration not stated) | 100% | 100% | 17%
6 | NC(=O)COc1cccc2c1CCN(CCN1CCC(NC(=O)c3ccc(-c4ccc(Cl)cc4)cc3)CC1)C2 | 92% | 6% | 44%
7 | Cc1nc2ccc(NC(=O)Nc3ccnc4ccc(C(F)(F)F)cc34)cc2o1 | 89% | 24% | 20%
8 | O=C(Nc1ccccc1)N(Cc1ccc(-c2cccc(CNCc3ccc4c(c3)OCO4)c2)cc1)C1CCN(Cc2ccccc2)CC1.O=C(O)C(F)(F)F | 100% | 65% | 29%
9 | CN1CCN(Cc2cc3cc(NC(=O)/C=C/c4cccc(Cl)c4)ccc3s2)CC1.Cl | 100% | 72% | 54%
10 | Cc1cc(N(C)C)nc(Nc2ccc(NC(=O)COc3ccccc3)cc2)n1 | 100% | 67% | 15%
11 | Cc1cc(NC2CCCC2)nc(Nc2ccccc2C)n1 | 88% | 20% | 0%
12 | CCn1ncc2c(N3CCCC3=O)cc(C(=O)N[C@@H](Cc3ccccc3)[C@H](O)CNC(C)(C)c3cccc(C(F)(F)F)c3)cc21 | 98% | 99% | 10%
13 | C[C@H](Cc1ccc(C[C@@H](C)NCC(O)c2cc(Cl)c(N)c(Cl)c2)cc1)NCC(O)c1cc(Cl)c(N)c(Cl)c1 (some centres not stated) | 98% | 50% | 26%
14 | Cc1nc2ccc(F)cc2n1C1CCN(C(=O)Cc2ccc(F)c(F)c2)CC1 | 100% | 99% | 2%
15 | CN1CCCC(CN2CCN(Cc3cccc(-c4ccc(-c5nc6cc(C(F)(F)F)ccc6[nH]5)cc4)c3)CC2)C1.O=C(O)C(F)(F)F (configuration not stated) | 99% | 96% | 100%
16 | Cc1ccc(NC(=O)NC2CCN(c3ccnc4ccccc34)CC2)cc1.O=C(O)C(F)(F)F | 97% | 52% | 21%
17 | CCn1ncc(Cl)c1CN(C)S(=O)(=O)c1ccc2ccccc2c1 | 100% | 91% | 16%
18 | O=C(c1cc2nc3c(c(C(F)(F)F)n2n1)CCc1ccccc1-3)N1CCN2CCCC2C1 (configuration not stated) | 94% | 3% | 0%
19 | CC(C)CN(c1nc(C(=O)NNC(=O)[C@H](CC2CC2)NC(=O)c2cc3cc(OCCN4CCCCC4)ccc3o2)cs1)C1CC1 | 97% | 98% | 2%
20 | O=C(Nc1ccc(-c2oc(C(=O)NCCc3cccc(Cl)c3)cc2-c2ccncc2)cc1)Nc1cccc(Cl)c1.O=C(O)C(F)(F)F | 99% | 84% | 13%

Row | Structure (SMILES) | Inhibition (Plasmodium falciparum [1]) | Inhibition (Plasmodium falciparum [2]) | Inhibition (HepG2)
21 | O=C(/C=C/c1ccc(Cl)c(Cl)c1)NCCCCCN1CCC(NC(=O)Nc2ccc([N+](=O)[O-])cc2)CC1 | 100% | 2% | 20%
22 | CCCCCCc1cc(OC)c(OC)cc1C(C)Nc1ccnc2cc(Cl)ccc12 (configuration not stated) | 95% | 79% | 6%
23 | CN(Cc1cccc(F)c1)C1CCN(c2cc(NC(=O)c3ccc(F)cc3)ccn2)CC1.O=C(O)C(F)(F)F | 95% | 36% | 0%
24 | CC(=O)Oc1cc(C)ccc1C1CCN(CCCCNC(=O)c2ccc(-c3ccc(C(F)(F)F)cc3)cc2)CC1 | 100% | 94% | 54%
25 | O=C(NCC1CCN(CC2CCCCC2)C1)c1cc(-c2cccc(Cl)c2)cs1.O=C(O)C(F)(F)F (configuration not stated) | 85% | 8% | 51%
26 | Cl.NC1(C(=O)O)Cc2ccc(Cl)cc2C1 (configuration not stated) | 93% | 1% | 0%
27 | CC(CN(C)C)Oc1ccc2nc(-c3cccc(OCc4ccccc4)c3)[nH]c2c1C#N (configuration not stated) | 100% | 94% | 57%
28 | Cc1csc(-c2ncc(OC[C@@H](N)Cc3ccccc3)cc2-c2ccc3[nH]nc(C)c3c2)c1.O=C(O)C(F)(F)F | 98% | 35% | 48%
29 | O=C(Nc1cccc(OCCN2CCCC2)c1)Nc1ccc(Cl)c(Cl)c1.O=C(O)C(F)(F)F | 98% | 22% | 3%
30 | CCn1c(-c2nonc2N)nc2c(-c3cccc(NC(=O)Nc4ccc(C#N)cc4)c3)ncc(OCCCN)c21.O=C(O)C(F)(F)F | 85% | 80% | 1%
31 | CC(Cc1ccc(OCC(=O)NCC2CCN(CCc3cccc(Cl)c3)CC2)cc1)NCCc1cccc(Cl)c1.Cl (configuration not stated) | 96% | 85% | 100%
32 | Cc1[nH]c(C)c(-c2cc3ccccc3o2)c(=O)c1Cl | 92% | 13% | 1%
33 | Cc1[nH]c(C)c(-c2ccc(Oc3ccc(OC(F)(F)F)cc3)cc2)c(=O)c1Br | 96% | 97% and 95% | 0%
34 | CCCN1CC[C@@H](CCCc2ccnc3ccc(O)cc23)[C@@H](CC)C1.Cl | 93% | 14% | 10%
35 | COc1cccc(-c2csc(C(=O)NCC3CCN(Cc4ccc(C(C)C)cc4)C3)c2)c1.O=C(O)C(F)(F)F (configuration not stated) | 86% | 9% | 35%
36 | COc1ccc2nccc([C@@H](O)CN3CCC(NCc4cnc5c(c4)NC(=O)CS5)C(F)C3)c2c1.Cl (some centres not stated) | 90% | 90% | 0%
37 | COc1ccc(-c2ccc(NC(=O)c3cccc(F)c3)cc2)cc1CN1CCCN(C)CC1.O=C(O)C(F)(F)F | 100% | 49% | 32%
38 | Cl.c1ccc2c(Nc3ccc(Oc4ccc(Nc5c6ccccc6nc6ccccc56)cc4)cc3)c3ccccc3nc2c1 | 100% | 99% | 21%
39 | Cc1ccc(NC(=O)c2ccc(CN3CCCN(CC4CCCCC4)CC3)cc2)cc1C.O=C(O)C(F)(F)F | 86% | 32% | 38%
40 | CCCc1ccc(S(=O)(=O)NC2CCN(c3ccnc(Nc4ccc(F)cc4)n3)C2)cc1 (configuration not stated) | 95% | 56% | 40%

Row | Structure (SMILES) | Inhibition (Plasmodium falciparum [1]) | Inhibition (Plasmodium falciparum [2]) | Inhibition (HepG2)
41 | CC(Cc1ccc(C(=O)OCCOC(=O)c2ccc(CC(C)NCC(O)c3cccc(C(F)(F)F)c3)cc2)cc1)NCC(O)c1cccc(C(F)(F)F)c1 (configuration not stated) | 98% | 86% | 10%
42 | O=C(Nc1ccccc1Oc1ccccc1)NC1CCN(c2ccnc3cc(Cl)ccc23)C1.O=C(O)C(F)(F)F (configuration not stated) | 99% | 74% | 0%
43 | CCN1CCN(Cc2ccc(-c3ccc(NS(=O)(=O)c4cccc5cccnc45)cc3)cc2)CC1.O=C(O)C(F)(F)F | 90% | 42% | 29%
44 | FC(F)(F)c1ccc2[nH]c(-c3ccc(-c4ccc(CNCC5CCCO5)cc4)cc3)nc2c1.O=C(O)C(F)(F)F (configuration not stated) | 100% | 100% | 33%
45 | CCCCCCn1c(Sc2ccc(C#N)c([N+](=O)[O-])c2)nnc1-c1cc(OC)cc(OC)c1 | 95% | 41% | 35%
46 | COc1ccc(NC(=O)Nc2nc(-c3ccc(Cl)c(C)c3)cs2)cc1N1CCN(C)CC1.Cl | 99% | 89% | 9%
47 | c1ccc(Oc2ccc(Nc3ccnc4cc(-c5csc(CN6CCCCC6)n5)ccc34)cc2)nc1 | 100% | 95% | 22%
48 | O=C(C1CCCCC1)N1CCOC(CCN2CCC(c3ccccc3)CC2)(c2ccc(Cl)c(Cl)c2)C1 (configuration not stated) | 92% | 86% | 6%
49 | COc1cc2c(Nc3ccc(Br)cc3F)ncnc2cc1OCC1CCN(C)CC1.Cl | 97% | 16% | 10%
50 | CC(c1cccc(S(=O)(=O)NCc2ccc(Cl)cc2Cl)c1)N1CCC(N2CCCCC2)CC1 (configuration not stated) | 100% | 40% | 36%
51 | COc1cccc(NC(=O)Nc2ccc(-c3oc(C(=O)NCC(c4ccccc4)N(C)C)cc3-c3ccncc3)cc2)c1.O=C(O)C(F)(F)F (configuration not stated) | 100% | 99% | 6%
52 | CC(C)c1ccc(CN2CCC(NC(=O)c3ccc(-c4cccc(Cl)c4)s3)CC2)cc1.O=C(O)C(F)(F)F | 82% | 6% | 50%
53 | O=C(/C=C/c1ccc([N+](=O)[O-])cc1)N1CCC(CCN2CCC(c3c[nH]c4ccccc34)CC2)CC1 | 100% | 48% | 60%
54 | CCCCn1c(N)c(N(Cc2ccco2)C(=O)C=Cc2cc(OC)c3c(c2)OCCO3)c(O)nc1=O | 85% | 94% | 4%
55 | CC(Cl)=CCc1c(C)nc2c(ccc3ccccc32)c1O | 96% | 96% | 24%
56 | Cn1c(Sc2ncnc3sccc23)nc2ccccc21 | 100% | 100% | 0%
57 | NC(=O)c1cnc2ccc(-c3cncs3)cc2c1Nc1ccc(F)c(Cl)c1 | 97% | 99% | 3%
58 | CCCCCCN1CCCN(Cc2ccc(C(=O)Nc3ccc(C(C)C)cc3)cc2)CC1.O=C(O)C(F)(F)F | 93% | 50% | 40%
59 | CCc1c(CCNCCCCCCNCCc2ccc(OC)cc2)ccc(OC)c1OC.Cl | 98% | 0% | 16%
